Data on eleven compounds can be found in PubChem BioAssay.

Results filed as inconclusive are left out. Calls of active or inactive are those of the source. Unless noted, no rule for the calls is given here.

Experiment [1] has as its target ATP-dependent translocase ABCB1 (Homo sapiens) (UniProt P08183). The experiment in a line: P-glycoprotein substrate transport blockade – cell-based (AID 377; in the data active = fluorescence slope change above about 50%). The conditions noted are these: MDR1-expressing cells, fluorescent substrate accumulation slope; stronger effect = higher value; concentration not given here.
The nature of experiment [2]: blockers of polyQ-driven CASP3 activation – cell-based (AID 1583). The conditions noted are these: polyglutamine-induced caspase-3 activation, cell assay; stronger effect = higher value;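 tested at 10 µM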.
The nature of experiment [3]: compounds altering circadian rhythm period length – cell-based, LOPAC library, luminescence reporter (AID 2774).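 Also: values are relative to mean of DMSO wells on each plate.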 To be noted: circadian reporter cells, at 7 µM, actives lie on both sides.
Experiment [4] can be described thus: compounds altering viability of human ES cells (AID 493140).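 Also: cells exposed to compounds for four days before counting.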 The conditions noted are these: human embryonic stem cell survival screen; stronger effect = higher value.
The nature of experiment [5]: stimulators of insulin release from INS-1E, primary screen, cell-based, 5 mM glucose, NPC library (AID 1117329;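 active = compound raises insulin release from rat beta cells at 5 mM glucose, no numeric limit stated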). To be noted: rat INS-1E insulin secretion, at 10 µM, stronger effect = higher value.
The nature of experiment [6]: growth inhibition of GSK3B-pretreated HCT116 cells – cell-based, CellTiter-Glo, 0.2 to 20 µM (AID 1117336;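 active = compounds lowering colon cancer cell viability after pretreatment blocking the GSK3B kinase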). To be noted: HCT116 viability after GSK3B inhibitor, at 20 µM, stronger effect = higher value.
The nature of experiment [7]: inhibition of endothelial tube formation, primary screen, imaging, VEGF stimulated, CD31 staining, tube area, NPC library (AID 1117340;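 active = compound that reduces growth-factor-driven endothelial tube area in a mixed cell culture, no cutoff stated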). To be noted: VEGF-stimulated ADSC/ECFC co-culture, at 10 µM, stronger effect = higher value.
The nature of experiment [8]: GLP1 release stimulators, primary, NCI-H716, NPC library (AID 1117341;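 active = compound raises GLP1 secretion from the human gut endocrine cells, with no numeric limit stated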). To be noted: NCI-H716 cells, at 10 µM, stronger effect = higher value.
Experiment [9] is described as follows: HCT116 colon cancer cell growth inhibition, primary screen, CellTiter-Glo luminescence, NPC library (AID 1117342;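 active = compounds that lower survival of HCT116 colon cancer cells in the luminescence readout, no numeric limit stated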). To be noted: at 20 µM (top of the series). In general terms: Cellular ATP, detected with luciferase, serves as a proxy for viable cell number.
Experiment [10] in a line: reduced SW480 viability measured with CellTiter-Glo, NPC library, primary (AID 1117343;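 active = compounds that lower viability of the colon cancer cells in the luminescence readout, with no numeric limit stated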). The conditions noted are these: CellTiter-Glo luminescence; at 20 µM (top of the series) unless noted.
Experiment [11] in a line: NPC library primary testing for decreased DLD-1 cell viability via CellTiter-Glo (AID 1117346;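 active = compounds that lower survival of DLD-1 colon cancer cells in the luminescence readout, no cutoff given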). The conditions noted are these: DLD-1 viability, CellTiter-Glo luminescence; at 20 µM (top of the series).
Experiment [12] is described as follows: blockers of cellular phospholipid synthesis – cell-based, LOPAC library, screen 4, primary screen (AID 1347384). To be noted: animal cells, phospholipid biosynthesis inhibition screen; at 10 µM.
Experiment [13] relates to Neuropilin-2 / VEGF-C interaction (human). Description: small molecules blocking Neuropilin-2/VEGF-C interaction – biochemical, microplate binding format, z-score (AID 743281). To be noted: microplate NRP2/VEGF-C binding assay; stronger effect = lower value.
Experiment [14] is described as follows: viability loss in pontine glioma line – cell-based, JHH-DIPG-1, MIPE4.0, CellTiter-Glo, qHTS, dose response (AID 1347062; cut-off not given, nearly all actives have AC50 up to about 27 µM). To be noted: JHH-DIPG-1 viability, CellTiter-Glo ATP luminescence.
The next experiment concerns F380Y/beta1. Description: BK channel mutant inhibitors and activators – cell-based, U2OS BacMam, thallium flux, beta subunits, selectivity assay, profiling panel (AID 1259406;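 active = thallium flux through the channel raised or lowered by more than 3 SD from vehicle-only wells, actives on both sides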;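 also: initial slope of Thallos dye fluorescence rise after thallium is added; log ratio against the mean of 0.3% DMSO vehicle wells on the same plate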). To be noted: U2OS BacMam BK variants, at 30 µM.
The test system of a further experiment is F380Y/beta4. The experiment is described as above. To be noted: U2OS BacMam BK variants, at 30 µM.
A further experiment has as its system R275C/beta4. The experiment is described as above. The conditions noted are these: U2OS BacMam BK variants, at 30 µM.
Another experiment relates to R275C/Slo1WT/beta2. The description is as above. To be noted: U2OS BacMam BK variants, at 30 µM.
Experiment [15] can be described thus: compounds altering HSF1 focus formation in cells – imaging, Selleck Cancer Library (AID 1347162; in the data active = plate-normalised HSF1 focus index below about 0.46). To be noted: human cells, HSF1 nuclear foci imaging, at 10 µM; SSMD: measured here: HSF1 foci SSMD mean; cell count: measured here: cell number; plate-normalised HSF1 focus index: stronger effect = lower value.
Experiment [16] can be described thus: growth inhibition of DIPG cells – cell-based, MIPE4.0 library, CellTiter-Glo luminescence, qHTS (AID 1347066; cut-off not given, nearly all actives have AC50 up to about 30 µM;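 also: cells exposed to compound for 48 hours before readout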). The conditions noted are these: SU-DIPG-VI viability, CellTiter-Glo ATP luminescence.

Chain of ATP-dependent translocase ABCB1 (Homo sapiens) (P08183 whole entry, looked up): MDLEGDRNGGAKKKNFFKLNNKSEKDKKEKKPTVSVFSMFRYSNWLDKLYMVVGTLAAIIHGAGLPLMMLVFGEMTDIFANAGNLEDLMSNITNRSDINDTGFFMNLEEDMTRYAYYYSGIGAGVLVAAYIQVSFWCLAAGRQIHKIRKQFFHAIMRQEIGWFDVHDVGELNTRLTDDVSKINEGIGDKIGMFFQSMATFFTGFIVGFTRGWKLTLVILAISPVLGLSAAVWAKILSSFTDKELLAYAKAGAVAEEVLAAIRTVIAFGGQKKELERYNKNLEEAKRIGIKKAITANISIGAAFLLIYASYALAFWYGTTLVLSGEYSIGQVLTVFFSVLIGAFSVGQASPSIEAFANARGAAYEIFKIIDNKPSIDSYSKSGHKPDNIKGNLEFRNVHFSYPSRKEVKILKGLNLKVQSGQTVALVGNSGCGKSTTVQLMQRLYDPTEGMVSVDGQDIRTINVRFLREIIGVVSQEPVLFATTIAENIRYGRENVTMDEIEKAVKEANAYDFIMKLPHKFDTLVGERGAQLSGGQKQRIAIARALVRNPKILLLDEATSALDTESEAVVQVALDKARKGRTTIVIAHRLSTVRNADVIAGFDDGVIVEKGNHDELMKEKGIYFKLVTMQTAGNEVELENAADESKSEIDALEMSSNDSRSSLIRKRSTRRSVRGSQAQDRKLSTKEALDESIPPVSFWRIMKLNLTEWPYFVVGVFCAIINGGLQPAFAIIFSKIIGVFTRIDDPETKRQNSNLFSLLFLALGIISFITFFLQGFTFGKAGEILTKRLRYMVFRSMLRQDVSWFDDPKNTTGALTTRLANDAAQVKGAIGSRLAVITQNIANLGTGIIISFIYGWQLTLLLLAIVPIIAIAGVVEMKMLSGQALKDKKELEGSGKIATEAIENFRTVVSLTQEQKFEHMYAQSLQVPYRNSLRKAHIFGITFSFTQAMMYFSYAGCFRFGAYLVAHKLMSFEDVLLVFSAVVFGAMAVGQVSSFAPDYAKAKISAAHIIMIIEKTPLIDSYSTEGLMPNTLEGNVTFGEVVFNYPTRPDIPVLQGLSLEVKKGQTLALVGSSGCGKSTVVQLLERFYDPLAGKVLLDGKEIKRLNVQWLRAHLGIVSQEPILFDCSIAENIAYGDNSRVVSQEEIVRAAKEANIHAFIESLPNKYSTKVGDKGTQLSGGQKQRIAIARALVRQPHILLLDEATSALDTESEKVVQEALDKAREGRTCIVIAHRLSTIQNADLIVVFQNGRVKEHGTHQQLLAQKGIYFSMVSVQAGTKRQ

With `CC(C)(C)c1ccc(C(O)CCCN2CCC(C(O)(c3ccccc3)c3ccccc3)CC2)cc1` (centres undefined), the fluorescence slope change in experiment [1] is 182% (active). In [2], the inhibition is 70.6%. The period change in [3] was 0.22 h (inactive). Further, the survival in [4] is 3.75 (inactive). Also, the insulin secretion stimulation in experiment [5] was 5.9% (inactive). For the same compound, the viability decrease in [6] was 101% (active). Besides, the tube area decrease in [7] is 98.4% (active). Besides, the GLP1 secretion stimulation in experiment [8] is 70% (active). In addition, the inhibition of viability in [9] was 102% (active). Also, the figures for the viability decrease (inhibition) in [10] and in experiment [11] were 142% (active) and 103% (active), respectively. Also, in [12], the compound was called inactive.
In the case of `CN1[C@@H]2CC(OC(=O)[C@H](CO)c3ccccc3)C[C@H]1[C@@H]1O[C@@H]12` (some centres undefined), the z-score in experiment [13] is -0.461 (inactive). Also, the insulin secretion stimulation in experiment [5] was 0.9% (inactive). The viability decrease in experiment [6] was 1% (inactive). The tube area decrease in experiment [7] was -4.7% (inactive). Also, in experiment [8], the GLP1 secretion stimulation is 2.4% (inactive). Also, the inhibition of viability in experiment [9] was -0.5% (inactive). Besides, the viability decrease (inhibition) was -5.7% (inactive) in experiment [10] and -0.6% (inactive) in experiment [11].
For `NCCCC(O)(P(=O)(O)O)P(=O)(O)O`, in [5], the insulin secretion stimulation was 2.3% (inactive). Further, in [6], the viability decrease was 6.9% (inactive). Further, the tube area decrease in [7] is -27.4% (inactive). Also, the GLP1 secretion stimulation in [8] is 1.2% (inactive). For the same compound, the inhibition of viability in experiment [9] was 1.17% (inactive). The values for the viability decrease (inhibition) in [10] and in experiment [11] were -1.7% (inactive) and -3.8% (inactive), respectively. The result in experiment [14] was inactive.
Take `CN(C)C(=N)N=C(N)N`: the survival in experiment [4] was 14 (inactive). The insulin secretion stimulation in experiment [5] is -2.3% (inactive). Moreover, the viability decrease in experiment [6] is -7% (inactive). In [7], the tube area decrease is -11.5% (inactive). Moreover, in experiment [8], the GLP1 secretion stimulation is 3.1% (inactive). Also, the inhibition of viability in experiment [9] is -25.7% (inactive). Also, the viability decrease (inhibition) in experiment [10] is 17% (inactive); in experiment [11], -1.55% (inactive).
`CC(C)(C(=O)O)c1ccc(C(O)CCCN2CCC(C(O)(c3ccccc3)c3ccccc3)CC2)cc1` (centres undefined): in experiment [3], the period change was 0.08 h (inactive). In addition, in [5], the insulin secretion stimulation is 2.1% (inactive). Further, the viability decrease in [6] was 1.3% (inactive). Moreover, in experiment [7], the tube area decrease was -20.5% (inactive). Moreover, in experiment [8], the GLP1 secretion stimulation was -2.2% (inactive). The inhibition of viability in [9] was -3.77% (inactive). Also, the viability decrease (inhibition) in experiment [10] was 33.1% (inactive); in experiment [11] it was -0.4% (inactive). For the same compound, the result in experiment [12] was inactive. Besides, the log fold change Tl+ flux in the experiment with F380Y/beta1 is -0.0158 (inactive); in the experiment on F380Y/beta4 it was -0.0315 (inactive); in the experiment on R275C/beta4 it was 0.0234 (inactive); with R275C/Slo1WT/beta2, 0.0197 (inactive).
Take `CC(C)n1c(/C=C/[C@@H](O)C[C@@H](O)CC(=O)O)c(-c2ccc(F)cc2)c2ccccc21`: in [4], the survival is 2.5 (inactive). Also, the insulin secretion stimulation in experiment [5] is 3.6% (inactive). For the same compound, in experiment [6], the viability decrease was 97.8% (active). In [7], the tube area decrease is 100% (active). Further, the GLP1 secretion stimulation in experiment [8] is 1.4% (inactive). In addition, the inhibition of viability in [9] is 88.8% (active). In addition, the viability decrease (inhibition) was 111% (active) in experiment [10] and 50.2% (active) in experiment [11]. Also, in [15], the SSMD worked out at 2.42. Moreover, the cell count in experiment [15] was found to be 6600. Besides, the plate-normalised HSF1 focus index in [15] was 1.13 (inactive). Besides, the log fold change Tl+ flux in the experiment on F380Y/beta1 was 0.0905 (inactive); with F380Y/beta4, 8.3e-05 (inactive); in the experiment on R275C/beta4, 0.103 (inactive); with R275C/Slo1WT/beta2, 0.0615 (inactive).
Regarding `O=C(O)CCn1c2c(c3ccccc31)C[C@H](NS(=O)(=O)c1ccc(F)cc1)CC2`, the insulin secretion stimulation in experiment [5] is 0.95% (inactive). For the same compound, the viability decrease in experiment [6] was 8.7% (inactive). Besides, the tube area decrease in [7] is -6.1% (inactive). Also, the GLP1 secretion stimulation in [8] is -0.3% (inactive). The inhibition of viability in experiment [9] was 5.1% (inactive). In addition, the viability decrease (inhibition) in experiment [10] is -25.4% (inactive); in experiment [11], -0.3% (inactive). Moreover, the compound was called inactive in [14] and in experiment [16].
In the case of `CN(C)c1nc(N(C)C)nc(N(C)C)n1`, in [15], the SSMD stood at 0.836, the cell count stood at 7300 and the plate-normalised HSF1 focus index was 1.03 (inactive).
The matching figures for `CCc1ccc(CCOc2ccc(CC3SC(=O)NC3=O)cc2)nc1` (centres undefined): -1.24, 7530 and 0.926 (inactive).
On to `O=C(O[C@@H]1Cc2c(O)cc(O)cc2O[C@@H]1c1cc(O)c(O)c(O)c1)c1cc(O)c(O)c(O)c1`, for which, in experiment [13], the z-score was 2.31 (inactive). In experiment [15], the SSMD is 0.931, the cell count worked out at 6910 and the plate-normalised HSF1 focus index was 1.03 (inactive).
Regarding `CN1CCN(CC/C=C2/c3ccccc3Sc3ccc(S(=O)(=O)N(C)C)cc32)CC1`, in [3], the period change is 0.09 h (inactive).

In general, inhibition refers to the drop in the measured response relative to a control, in per cent.
